Among the data in PubChem BioAssay AID1851 (National Center for Advancing Translational Sciences (NCATS), 2009) are activity, negative = inhibition and AC50 values, retold here.

Structures are written as SMILES. In all, about 16,000 compounds went through this assay and about 5,100 (32%) were called active. Not shown: some 25% with an inconclusive outcome. The list shows a part of the results. Unmarked numbers belong to inactive results. Calls come from the whole dose curve; as a rule, active = well fitted curve in the direction sought with a large enough effect; inconclusive = small, poorly fitted or top-dose-only effect, or effect the other way; inactive = no such curve, though single readings can be large or run the other way.

Broadly, the AC50 is the midpoint of the concentration-response curve, whichever way the signal moves.
% is set by controls: 0 for no effect and ±100 for the full control effect.

In the assay the target is Cytochrome P450 3A4 (Homo sapiens) (UniProt P08684). Description: Cytochrome panel assay with activity outcomes. The note with it: recombinant CYP, pro-luciferin dealkylation, luminescence, p450-cyp3a4; series mostly up to 57.1 µM.
Sequence of Cytochrome P450 3A4 (Homo sapiens) (P08684 whole entry, looked up): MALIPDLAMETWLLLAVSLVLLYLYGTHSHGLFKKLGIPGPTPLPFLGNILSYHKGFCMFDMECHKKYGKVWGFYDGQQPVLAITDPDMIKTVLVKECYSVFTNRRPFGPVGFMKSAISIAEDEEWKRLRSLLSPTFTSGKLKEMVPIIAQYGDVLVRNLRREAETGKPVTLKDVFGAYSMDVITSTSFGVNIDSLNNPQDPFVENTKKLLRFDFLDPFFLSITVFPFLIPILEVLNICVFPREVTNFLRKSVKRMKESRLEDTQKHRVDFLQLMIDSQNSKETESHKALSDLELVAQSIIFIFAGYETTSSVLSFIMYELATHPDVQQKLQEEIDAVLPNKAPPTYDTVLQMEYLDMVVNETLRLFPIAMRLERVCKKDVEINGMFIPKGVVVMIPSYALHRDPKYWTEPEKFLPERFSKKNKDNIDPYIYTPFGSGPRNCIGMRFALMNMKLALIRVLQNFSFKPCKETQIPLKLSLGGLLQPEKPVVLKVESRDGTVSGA
For `CC1(C)CC2(CC(c3cccs3)c3cc(Cl)c(O)cc3O2)NC(=S)N1` (stereo not drawn), the activity, negative = inhibition was -22.1% [at 2.29 µM].

For `Cc1ccc[n+](CC(=O)c2cc3ccccc3oc2=O)c1`, the activity, negative = inhibition was -4.17% [at 2.29 µM].

Regarding `Nc1c2c(nc3ccccc13)CCC[C@H]2O`, the AC50 entry is “inactive”.

For `CC(OC(=O)Cn1c(C(F)(F)F)nc2ccccc21)C(N)=O` (stereo not drawn), the AC50 entry is “inactive”.

In the case of `COc1cccc(-c2nc(NCc3ccccc3OC)c3ccccc3n2)c1`, the AC50 is 3.98 µM (active).

Take `COc1ccc(S(=O)(=O)NNC(=O)C2Cc3c(ccc4ccccc34)O2)cc1` (stereo not drawn): the AC50 was 10 µM (active).

`COC(=O)N1CCC2(CCN(Cc3ccccc3OC)CC2)CC1`: the AC50 result is “inactive”.

Turning to `COc1ccccc1NC(=O)CSc1nc2ccccc2cc1Cc1ccccc1`, the AC50 was 2.82 µM (active).

As to `c1ccc(C(CCN2CC3CCC(CC3)C2)c2ccccc2)cc1`, the activity, negative = inhibition was -1.84% [at 11.4 µM].

On to `Cn1c(=O)c2[nH]c(C3CCCC3)nc2n(C)c1=O`, for which the AC50 entry is “inactive”.

Regarding `CN(CC(=O)Nc1ccc(F)c(F)c1)S(=O)(=O)c1cccc2nsnc12`, the AC50 is 5.01 µM (active).

For the compound `CCc1ccccc1NC(=O)c1ccc(-n2c(C)ccc2C)cc1`, the AC50 is 17.8 µM (active).

For the compound `CC1CN(C2CCN(C(=O)c3cccc(Cl)c3)CC2)CC(C)O1` (stereo not drawn), the AC50 entry was “inactive”.

`CCn1c2ccccc2c2nnc(NCCCO)nc21`: the activity, negative = inhibition was -11.6% [at 11.4 µM].

Consider `CCOc1cc(C2NN=C(c3ccccc3)S2)ccc1OCc1ccccc1Cl` (stereo not drawn), for which the activity, negative = inhibition is 7.68% [at 2.29 µM].

Regarding `Cc1ccc(C(=O)COC(=O)c2ccc3c(c2)C(=O)N(c2cccc4ncccc24)C3=O)cc1C`, the half-maximal activity concentration (AC50) was 1.26 µM (active).

In the case of `O=C(c1cccs1)N1CCN(C(=O)C(c2ccccc2)c2ccccc2)CC1`, the AC50 entry is “inactive”.

With `O=C(Nc1ccccc1)N(Cc1ccccc1)CC(O)C(F)(F)F` (stereo not drawn), the AC50 entry is “inactive”.

As to `CC(C)C[C@H](NC(=O)[C@@H](O)[C@@H](N)Cc1ccccc1)C(=O)O`, the AC50 result is “inactive”.

As for `CCCCNC(=O)CSc1nc2ccccc2c(=O)n1CCNC(C)=O`, the AC50 was 25.1 µM (active).

Turning to `COc1ccccc1CCn1c(=O)c(CCc2ccccc2)nc2cncnc21`, the concentration at half-maximal activity (AC50) is 3.16 µM (active).

Take `COCCCn1nnnc1SCC(=O)N1CCCC1`: the AC50 entry is “inactive”.

Take `C[C@@H](C(=O)Nc1ccc2ccccc2c1)[C@@H]1C[C@@]1(C)[C@@H](NS(=O)(=O)c1ccc(-c2ccccc2)cc1)c1ccccc1`: the AC50 result is “inactive”.

With `COc1ccc(OC)c(C2CC(=O)C3=C(C2)NC(=O)CC3c2ccc(O)c(OC)c2)c1` (stereo not drawn), the AC50 is 8.91 µM (active).

Turning to `C[N+](C)(C)CCOC(N)=O`, the AC50 result is “inactive”.

Turning to `Cn1c(=O)c2c3c(sc2n2cnnc12)CCC3`, the activity, negative = inhibition is 10.9% [at 2.29 µM].

Consider `COc1cc(COc2cc(N)c(Cl)cc2C(=O)CCC2CCN(CCNS(C)(=O)=O)CC2)cc(OC)c1`, for which the concentration at half-maximal activity (AC50) is 2 µM (active).

On to `C=CCOc1cccc(/C=N/NC(=O)C(=O)NCc2ccco2)c1`, for which the AC50 entry is “inactive”.

For `NS(=O)(=O)c1cccc2c1c([N+](=O)[O-])cc1[nH]c(=O)c(=O)[nH]c12`, the AC50 result is “inactive”.

Regarding `O=S(=O)(c1ccccc1)N1CCC2(CCCN(c3ncccn3)C2)CC1`, the AC50 is 12.6 µM (active).

With `Nc1nc(NCCc2ccc(O)cc2)nc2nc(-c3ccco3)nn12`, the concentration at half-maximal activity (AC50) is 15.8 µM (active).

As for `COc1ccccc1NC(=O)Cn1cncc1-c1ccc([N+](=O)[O-])cc1`, the AC50 is 14.1 µM (active).

Take `O=c1c(-c2ccccc2)nc2cnc(N3CCOCC3)nc2n1Cc1cccs1`: the AC50 result was “inactive”.

Regarding `COc1ccc(CNc2ccnc(-c3cccnc3)n2)c(OC)c1`, the half-maximal activity concentration (AC50) is 0.631 µM (active).

`Cc1nn(C(=O)CN2C(=O)c3ccccc3C2=O)c(C)c1Br`: the AC50 result is “inactive”.

Consider `Cc1ccc(NC(=O)c2cc(NC(=O)CCC(=O)O)ccc2N2CCCCC2)cc1`, for which the AC50 entry is “inactive”.

As to `NN(CC(=O)O)CC(=O)O`, the activity, negative = inhibition was -4.66% [at 11.4 µM].

Regarding `c1ccc(Nc2ncncc2-c2ccc3c(c2)OCO3)cc1`, the AC50 was 0.794 µM (active).

In the case of `CCOC(=O)c1oc2ccccc2c1NC(=O)c1ccc(S(=O)(=O)N(C)C)cc1`, the AC50 is 14.1 µM (active).

Regarding `CCn1c(SCc2ccc(C#N)cc2)nnc1-c1ccc(S(=O)(=O)N2CCCCC2)cc1`, the AC50 entry is “inactive”.

`COc1cccc(Nc2ncc3nc(C)c(=O)n(C4CC4)c3n2)c1`: the AC50 was 6.31 µM (active).

As for `CCCCOC(=O)NS(=O)(=O)c1sc(CC(C)C)cc1-c1ccc(Cn2c(CC)nc3c(C)cc(C)nc32)cc1`, the half-maximal activity concentration (AC50) was 3.16 µM (active).

As for `Cn1nc(C(F)(F)F)c(C(=O)Nc2ccc(F)cc2F)c1Sc1cccc(C(F)(F)F)c1`, the concentration at half-maximal activity (AC50) is 6.31 µM (active).

For the compound `O=C(COc1cccc2ccccc12)N1c2ccccc2CCc2ccccc21`, the AC50 was 7.94 µM (active).

Turning to `CCn1c(O)c(/C=C2\C=Nc3ccccc32)sc1=Nc1ccc(C)cc1`, the activity, negative = inhibition was -3.41% [at 2.29 µM].

Turning to `O=S(=O)(c1cnccc1N1CCN(CCO)CC1)N1CCCC1`, the AC50 was 3.98 µM (active).

With `Cc1cnn(CCC(=O)NNC(=S)Nc2cccc(Cl)c2)c1`, the concentration at half-maximal activity (AC50) was 12.6 µM (active).

For `O=C(Nc1ccc(Cl)cc1)N1CCc2[nH]c3ccccc3c2C1`, the AC50 is 14.1 µM (active).

`Nc1ccc(S(=O)(=O)NCc2nccs2)cc1`: the activity, negative = inhibition was -10.4% [at 11.4 µM].

Turning to `O=C(N/N=C1/C[C@@H](O)[C@@H](O)[C@@H]2[C@@H]3C(=O)N(Cc4ccc5c(c4)OCO5)C(=O)[C@H]3CC[C@@H]12)OCc1ccccc1`, the AC50 was 1.26 µM (active).

As for `Cc1ccc(Sc2nc(-c3ccccc3)ccc2C#N)cc1`, the AC50 was 20 µM (active).

`COc1ccc(CNC(=O)C2CC(c3cccc([N+](=O)[O-])c3)=NO2)cc1` (stereo not drawn): the concentration at half-maximal activity (AC50) was 6.31 µM (active).

`COc1ccc2nc(/N=C\N(C)C)sc2c1`: the AC50 entry was “inactive”.

Turning to `O=C(O)c1ccccc1OP(=O)(O)O`, the AC50 result was “inactive”.

As to `Cc1ccc2nc(SCC(=O)c3ccc4c(c3)OCO4)[nH]c2c1`, the AC50 was 2.24 µM (active).

`CC#CCCCC(=O)Nc1cc(OC)nc(OC)n1`: the half-maximal activity concentration (AC50) was 14.1 µM (active).

`COc1ccc(-c2coc3cc4oc(=O)cc(C)c4cc23)cc1F`: the AC50 entry was “inactive”.

In the case of `CO[C@H]1[C@@H](OC(N)=O)[C@H](O)[C@@H](Oc2ccc3c(O)c(NC(=O)c4ccc(O)c(CC=C(C)C)c4)c(=O)oc3c2C)OC1(C)C`, the AC50 result was “inactive”.

With `Cc1cccc[n+]1CC(=O)Nc1ccc([N+](=O)[O-])cc1Cl`, the AC50 entry was “inactive”.

Consider `O=C(c1cc(C(F)(F)F)cc(C(F)(F)F)c1)N1CCC[C@@]2(CCN(c3ncccn3)C2)C1`, for which the concentration at half-maximal activity (AC50) was 10 µM (active).

Consider `CCOC(=O)C1=C(CSc2nc3ccccc3s2)NC(=O)NC1c1cccc([N+](=O)[O-])c1` (stereo not drawn), for which the AC50 is 6.31 µM (active).

For the compound `O=[N+]([O-])c1ccc(N2CCCC2)cc1NCc1ccccc1`, the AC50 is 15.8 µM (active).

For `Oc1ccc(OCc2ccccc2)cc1`, the AC50 entry is “inactive”.

Consider `CCN1C(=O)[C@H]2[C@H]3[C@H](O)[C@H](O)C/C(=N/O[C@@H](C)c4cc(-c5c(C)cc(C)cc5C)no4)[C@@H]3CC[C@@H]2C1=O`, for which the AC50 was 3.98 µM (active).

As for `N=c1n(CCN2CCOCC2)c2ccccc2n1CC(=O)c1ccc(Cl)c(Cl)c1`, the activity, negative = inhibition is 11.5% [at 2.29 µM].

Regarding `Nc1ccccc1N=Nc1c(S(=O)(=O)O)cc2cc(S(=O)(=O)O)cc(O)c2c1O`, the activity, negative = inhibition was -15.9% [at 11.4 µM].

`NC(N)=NN=Cc1c(Cl)cccc1Cl`: the AC50 entry was “inactive”.

Take `Cc1cc(=O)[nH]c2ccccc12`: the AC50 result is “inactive”.

Turning to `CCOC(=O)N/N=C1/C[C@@H](O)[C@@H](O)[C@@H]2[C@@H]3C(=O)N(C4CCCCC4)C(=O)[C@H]3CC[C@H]12`, the activity, negative = inhibition was -24.5% [at 11.4 µM].

For the compound `Cc1cc(C=O)c(C)n1-c1ccc(NC2CCCC2)c([N+](=O)[O-])c1`, the half-maximal activity concentration (AC50) is 4.47 µM (active).

In the case of `COc1ccccc1N/C(=N/S(=O)(=O)c1ccc(C)cc1)c1ccc(Cl)cc1`, the concentration at half-maximal activity (AC50) is 2.24 µM (active).

Consider `CCNc1ncc2nc(CCc3ccccc3)c(=O)n(CCC#N)c2n1`, for which the AC50 was 15.8 µM (active).

Regarding `COCCn1c(=O)c(CCc2ccccc2)nc2cnc(N(C)C)nc21`, the half-maximal activity concentration (AC50) was 15.8 µM (active).

Turning to `CCOc1ccc(-n2ccnc2SCC(=O)Nc2nnc(CC)s2)cc1`, the AC50 was 14.1 µM (active).

With `CO[C@]1(NC(=O)C2SC(=C(C(N)=O)C(=O)O)S2)C(=O)N2C(C(=O)O)=C(CSc3nnnn3C)CS[C@H]21` (stereo partly drawn), the activity, negative = inhibition is -2.24% [at 25.6 µM].

With `CC(C)C12CC[C@@]3(CC[C@H]4[C@@](C)(CCC[C@]4(C)C(=O)O)[C@@H]3C1)[C@@H](CN)C2`, the activity, negative = inhibition is -9.26% [at 11.4 µM].

Take `CC(=O)NN1C(=O)c2ccc(Oc3ccc([N+](=O)[O-])cc3)cc2C1=O`: the AC50 entry was “inactive”.

Consider `O=C(c1ccncc1)N1CCC2(CCN(Cc3ccccc3)CC2)CC1`, for which the AC50 was 15.8 µM (active).

As to `CN(C)Cc1ccccc1-c1cc(NCc2ccccc2)ncn1`, the AC50 entry was “inactive”.

Take `C=CCn1c(C(C)NC(=O)c2ccccc2)n[nH]c1=S` (stereo not drawn): the activity, negative = inhibition was -3.87% [at 11.4 µM].

Regarding `C[C@]12CC3CC(N)(C1)C[C@@](C)(C3)C2`, the AC50 result was “inactive”.

Consider `CCOC(=O)c1sc(N(Cc2ccccc2)C(=O)CN2C(=O)CN(C)C2=O)nc1C`, for which the half-maximal activity concentration (AC50) was 12.6 µM (active).

With `Cc1nn(Cc2ccc(Cl)cc2)c(C)c1NC(=O)CSc1nc2c(c(C(F)(F)F)n1)CCc1ccccc1-2`, the half-maximal activity concentration (AC50) was 3.16 µM (active).

On to `C[C@@H]1CN2[C@H](c3ccc(Br)cc3)[C@H](C)CC[C@H]2C(=O)O1`, for which the activity, negative = inhibition is -28.2% [at 11.4 µM].

For `Cc1sc(NC(=O)/C=C/c2ccc(C(C)C)cc2)c(C#N)c1C`, the AC50 entry is “inactive”.

Consider `CCOc1ccc(CC(=O)Nc2sc(Cc3ccccc3)c(C)c2C(N)=O)cc1OCC`, for which the half-maximal activity concentration (AC50) is 20 µM (active).

On to `COCCN1CN=C(Nc2nc3ccccc3o2)NC1`, for which the AC50 result was “inactive”.

Take `O=C(O)[C@@H]1[C@H](C(=O)O)[C@H]2C(=O)C=C[C@H]1N2Cc1ccccc1`: the activity, negative = inhibition is -7.47% [at 11.4 µM].
